This passage reports outcome and AC50 results from PubChem BioAssay (EPA / NIEHS).

Activity calls are given as the source filed them. The calls were made as follows: active = hit-call score of the fitted dose curve at least 0.9, where 1 is the maximum; inactive = score below 0.9.

Settings in all cases: mRNA level, 48 h; actives raise or lower the signal
Read-out in one test: BCL2L11 (gene 10018)
Briefly: LTEA_HepaRG_BCL2L11: Life Technologies and Expression Analysis (LTEA) Assay for Bcl-2 (BCL2L11) gene using HepaRG (AID 2283473). Summed up:
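HepaRG, 48 h exposure, 8-pt half-log series from 100 uM in 0.5% DMSO, duplicates; qRT-PCR (Fluidigm TaqMan) for BCL2L11, housekeeping-normalized; bidirectional curve fit relative to DMSO baseline.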

Read-out in test [1]: Apolipoprotein A-V (APOA5) gene, APOA5 (gene 116519)
Briefly: LTEA_HepaRG_APOA5: Life Technologies and Expression Analysis (LTEA) Assay for Apolipoprotein A-V (APOA5) gene using HepaRG (AID 2283474). Summed up: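 HepaRG, 48 h chemical exposure in serum-free induction medium, 8-pt half-log series (top 100 uM), 0.5% DMSO vehicle, duplicates. Readout: APOA5 mRNA by qRT-PCR, housekeeping-normalized; bidirectional fit vs DMSO baseline.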

Read-out in test [2]: Apoptosis regulator Bcl-2 (Homo sapiens) (UniProt P10415)
Briefly: LTEA_HepaRG_BCL2: Life Technologies and Expression Analysis (LTEA) Assay for Bcl-2 gene using HepaRG (AID 2283475). Summed up:
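qRT-PCR of BCL2 transcript, normalized to three housekeeping genes (ACTB, GAPDH, POLR2A), after 48 h chemical exposure of HepaRG cells; concentrations top 100 uM with half-log dilutions, 0.5% DMSO vehicle, duplicates; changes up or down fitted relative to vehicle.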

Read-out in test [3]: Bcl-2 (BID) gene, BID (gene 637)
Briefly: LTEA_HepaRG_BID: Life Technologies and Expression Analysis (LTEA) Assay for Bcl-2 (BID) gene using HepaRG (AID 2283476). A digest of the protocol:
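Duplicate 48 h treatments of HepaRG cells in serum-free induction medium spanned 100 uM downward in half-log steps, 0.5% DMSO. Transcript change quantified by qRT-PCR against three housekeeping genes, fitted up or down versus DMSO.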

Read-out in the next test: Caspase-3 (Homo sapiens) (UniProt P42574)
The test is described as follows: LTEA_HepaRG_CASP3: Life Technologies and Expression Analysis (LTEA) Assay for cysteine-aspartic acid protease (CASP3) using HepaRG (AID 2283477). Summed up:
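HepaRG, 48 h exposure, 8 conc. (top 100 uM, half-log steps, duplicate), 0.5% DMSO vehicle; qRT-PCR of CASP3 transcript, housekeeping-normalised (ACTB/GAPDH/POLR2A); bidirectional curve fit vs DMSO baseline.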

Read-out in test [4]: Cytochrome P450 (CYP24A1), CYP24A1 (gene 1591)
The test is described as follows: LTEA_HepaRG_CYP24A1: Life Technologies and Expression Analysis (LTEA) Assay for Cytochrome P450 (CYP24A1) using HepaRG (AID 2283478). Summed up:
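qRT-PCR read-out: CYP24A1 transcript levels normalized to three housekeeping genes, bidirectional curve fits against 0.5% DMSO baseline. Human HepaRG cells treated 48 h with chemicals at eight concentrations from 100 uM in half-log steps.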

Read-out in test [5]: Cytochrome P450 (CYP1A2), CYP1A2 (gene 1544)
The test is described as follows: LTEA_HepaRG_CYP1A2: Life Technologies and Expression Analysis (LTEA) Assay for Cytochrome P450 (CYP1A2) using HepaRG (AID 2283479). A digest of the protocol:
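HepaRG, 48 h exposure, top 100 uM, half-log 8-pt, 0.5% DMSO vehicle, duplicates. Readout: TaqMan qRT-PCR of CYP1A2 mRNA, housekeeping-normalized (ACTB/GAPDH/POLR2A). Gain/loss fit relative to DMSO baseline.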

Read-out in test [6]: cysteine-aspartic acid protease (CASP8), CASP8 (gene 841)
The test is described as follows: LTEA_HepaRG_CASP8: Life Technologies and Expression Analysis (LTEA) Assay for cysteine-aspartic acid protease (CASP8) using HepaRG (AID 2283480). Summed up: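 Concentration-response in duplicate up to 100 uM (half-log steps, 0.5% DMSO) on differentiated HepaRG cultures for 48 h. Expression change of CASP8 mRNA is determined by TaqMan qRT-PCR with housekeeping-gene normalization.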

Read-out in test [7]: Cytochrome P450 (CYP2B6), CYP2B6 (gene 1555)
Briefly: LTEA_HepaRG_CYP2B6: Life Technologies and Expression Analysis (LTEA) Assay for Cytochrome P450 (CYP2B6) using HepaRG (AID 2283481). Summed up:
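Read-out is CYP2B6 mRNA by TaqMan qRT-PCR, normalized to three housekeeping genes and fitted bidirectionally against 0.5% DMSO baseline. Human HepaRG cells received test chemicals for 48 h, top concentration 100 uM, half-log dilutions.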

Read-out in test [8]: Cytochrome P450 2C19 (Homo sapiens) (UniProt P33261)
Briefly: LTEA_HepaRG_CYP2C19: Life Technologies and Expression Analysis (LTEA) Assay for CYP2C19 using HepaRG (AID 2283482). Summed up: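 HepaRG, 48 h chemical exposure, 8-pt half-log series from 100 uM in 0.5% DMSO, duplicates. Readout: CYP2C19 mRNA by TaqMan qRT-PCR, housekeeping-normalized. Bidirectional fit vs DMSO baseline; phenobarbital 1mM as induction control.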

Read-out in another test: CYP2C8 (gene 1558)
Briefly: LTEA_HepaRG_CYP2C8: Life Technologies and Expression Analysis (LTEA) Assay for CYP2C8 using HepaRG (AID 2283483). Summed up:
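This is a transcriptional endpoint in HepaRG cultures: 48 h exposure, highest concentration 100 uM. CYP2C8 mRNA is quantified by TaqMan qRT-PCR.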

Read-out in a further test: CYP2C9 (gene 1559)
The test is described as follows: LTEA_HepaRG_CYP2C9: Life Technologies and Expression Analysis (LTEA) Assay for CYP2C9 using HepaRG (AID 2283484). Summed up: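 Eight-point concentration-response (highest 100 uM, half-log dilutions) in HepaRG cells for 48 h; CYP2C9 expression by qRT-PCR normalized to ACTB, GAPDH, POLR2A. Bidirectional fit, DMSO baseline.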

Read-out in a further test: CYP2E1 (gene 1571)
Briefly: LTEA_HepaRG_CYP2E1: Life Technologies and Expression Analysis (LTEA) Assay for CYP2E1 using HepaRG (AID 2283485). Summed up: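 CYP2E1 transcript measured by Fluidigm qRT-PCR against three housekeeping genes in human HepaRG cells treated 48 h (top 100 uM, half-log steps, 0.5% DMSO vehicle). Gain or loss fitted relative to DMSO baseline.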

Read-out in a further test: CYP4A11 (gene 1579)
The test is described as follows: LTEA_HepaRG_CYP4A11: Life Technologies and Expression Analysis (LTEA) Assay for CYP4A11 using HepaRG (AID 2283486). Summed up:
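CYP4A11 transcript levels were quantified by TaqMan qRT-PCR after HepaRG human liver cells were treated for 48 hours with test chemicals (top 100 uM, half-log dilutions, 0.5% DMSO). Gain or loss of signal was fitted relative to DMSO.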

Read-out in test [9]: Cytochrome P450 3A4 (Homo sapiens) (UniProt P08684)
Briefly: LTEA_HepaRG_CYP3A4: Life Technologies and Expression Analysis (LTEA) Assay for CYP3A4 using HepaRG (AID 2283487). A digest of the protocol:
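Differentiated HepaRG cells in serum-free induction medium exposed in duplicate for 48 h to 8 half-log concentrations up to 100 uM in 0.5% DMSO. CYP3A4 mRNA measured by qRT-PCR normalized to ACTB, GAPDH and POLR2A; bidirectional fit versus DMSO.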

Read-out in test [10]: DNA damage-inducible transcript 3 (DDIT3), DDIT3 (gene 1649)
The test is described as follows: LTEA_HepaRG_DDIT3: Life Technologies and Expression Analysis (LTEA) Assay for DNA damage-inducible transcript 3 (DDIT3) using HepaRG (AID 2283488). Summed up: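 DDIT3 transcript was quantified by qRT-PCR with ACTB/GAPDH/POLR2A normalization after 48 h chemical treatment of differentiated HepaRG cells in 0.5% DMSO. Dosing was eight-point, half-log, top 100 uM, duplicate wells. Curves fitted bidirectionally versus DMSO.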

Read-out in test [11]: Pro-epidermal growth factor (Homo sapiens) (UniProt P01133)
The test is described as follows: LTEA_HepaRG_EGF: Life Technologies and Expression Analysis (LTEA) Assay for Epidermal growth factor (EGF) using HepaRG (AID 2283489). Summed up:
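qRT-PCR readout of EGF transcript after 48 h chemical exposure of HepaRG cells; eight concentrations from 100 uM down in half-log steps, duplicate wells, 0.5% DMSO vehicle. Bidirectional curve fitting against DMSO baseline.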

Read-out in test [12]: Early growth response protein 1 (EGR1) transcription factor, EGR1 (gene 1958)
Briefly: LTEA_HepaRG_EGR1: Life Technologies and Expression Analysis (LTEA) Assay for Early growth response protein 1 (EGR1) transcription factor using HepaRG (AID 2283490). A digest of the protocol: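 EGR1 expression change in human HepaRG after 48 h chemical exposure, assessed by housekeeping-normalized qRT-PCR; concentration-response up to 100 uM, fitted in both directions against DMSO controls.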

Read-out in test [13]: Ezrin (EZR), EZR (gene 7430)
Briefly: LTEA_HepaRG_EZR: Life Technologies and Expression Analysis (LTEA) Assay for Ezrin (EZR) using HepaRG (AID 2283491). A digest of the protocol:
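Differentiated human HepaRG cells, 48 h after plating, were exposed in serum-free induction medium for 48 hours to eight half-log concentrations up to 100 uM in 0.5% DMSO. EZR mRNA was measured by TaqMan qRT-PCR, normalized to ACTB, GAPDH and POLR2A, and fitted bidirectionally against DMSO.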

Read-out in test [14]: Cytochrome P450 3A7 (Homo sapiens) (UniProt P24462)
The test is described as follows: LTEA_HepaRG_CYP3A7: Life Technologies and Expression Analysis (LTEA) Assay for CYP3A7 using HepaRG (AID 2283492). Summed up:
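CYP3A7 transcript levels were read by TaqMan qRT-PCR on Fluidigm arrays after 48 h chemical exposure of human HepaRG cells, with housekeeping-gene normalisation. Eight half-log concentrations up to 100 uM in 0.5% DMSO were tested in duplicate.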

Sequence of Cytochrome P450 3A4 (Homo sapiens) (P08684 whole entry, looked up): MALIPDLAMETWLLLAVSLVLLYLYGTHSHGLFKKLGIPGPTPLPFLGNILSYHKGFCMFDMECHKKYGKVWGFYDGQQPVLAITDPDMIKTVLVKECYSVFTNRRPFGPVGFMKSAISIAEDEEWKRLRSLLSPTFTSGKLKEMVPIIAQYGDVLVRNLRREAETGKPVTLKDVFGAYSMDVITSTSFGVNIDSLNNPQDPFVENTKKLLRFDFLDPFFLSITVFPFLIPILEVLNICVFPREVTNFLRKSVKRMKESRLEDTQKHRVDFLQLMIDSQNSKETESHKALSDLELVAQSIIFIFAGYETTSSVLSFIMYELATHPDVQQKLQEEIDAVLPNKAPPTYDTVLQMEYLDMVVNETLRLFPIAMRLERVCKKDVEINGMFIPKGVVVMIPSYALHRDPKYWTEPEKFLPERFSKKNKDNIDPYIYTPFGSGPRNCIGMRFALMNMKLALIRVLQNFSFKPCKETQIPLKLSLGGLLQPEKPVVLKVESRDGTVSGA
Sequence of Caspase-3 (Homo sapiens) (P42574 whole entry, looked up): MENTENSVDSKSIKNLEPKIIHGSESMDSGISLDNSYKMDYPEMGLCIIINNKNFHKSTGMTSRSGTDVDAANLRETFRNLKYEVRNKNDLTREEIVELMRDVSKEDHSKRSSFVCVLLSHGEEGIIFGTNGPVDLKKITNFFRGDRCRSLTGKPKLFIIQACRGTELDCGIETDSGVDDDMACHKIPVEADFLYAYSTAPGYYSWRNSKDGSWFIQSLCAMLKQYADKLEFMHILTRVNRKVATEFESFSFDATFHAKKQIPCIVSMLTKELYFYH
Sequence of Cytochrome P450 3A7 (Homo sapiens) (P24462 whole entry, looked up): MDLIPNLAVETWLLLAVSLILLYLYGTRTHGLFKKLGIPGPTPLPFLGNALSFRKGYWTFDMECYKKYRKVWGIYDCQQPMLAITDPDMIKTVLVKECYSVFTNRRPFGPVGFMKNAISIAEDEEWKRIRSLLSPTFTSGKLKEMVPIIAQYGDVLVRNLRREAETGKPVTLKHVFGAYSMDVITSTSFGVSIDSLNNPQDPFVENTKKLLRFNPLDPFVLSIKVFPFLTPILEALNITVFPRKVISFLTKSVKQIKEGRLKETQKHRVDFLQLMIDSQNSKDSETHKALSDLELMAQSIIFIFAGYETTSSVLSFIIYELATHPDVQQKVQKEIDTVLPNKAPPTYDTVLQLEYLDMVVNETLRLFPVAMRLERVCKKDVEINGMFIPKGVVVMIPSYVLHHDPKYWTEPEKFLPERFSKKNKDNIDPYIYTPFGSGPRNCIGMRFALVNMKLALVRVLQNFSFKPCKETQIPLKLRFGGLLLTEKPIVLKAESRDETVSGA
Sequence of Apoptosis regulator Bcl-2 (Homo sapiens) (P10415 whole entry, looked up): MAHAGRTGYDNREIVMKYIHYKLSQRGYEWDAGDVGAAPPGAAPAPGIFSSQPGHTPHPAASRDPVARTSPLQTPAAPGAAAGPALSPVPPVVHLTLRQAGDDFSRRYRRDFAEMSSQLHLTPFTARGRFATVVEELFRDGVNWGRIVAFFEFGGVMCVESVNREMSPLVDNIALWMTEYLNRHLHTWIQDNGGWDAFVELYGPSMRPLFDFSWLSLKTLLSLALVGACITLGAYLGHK
Sequence of Cytochrome P450 2C19 (Homo sapiens) (P33261 whole entry, looked up): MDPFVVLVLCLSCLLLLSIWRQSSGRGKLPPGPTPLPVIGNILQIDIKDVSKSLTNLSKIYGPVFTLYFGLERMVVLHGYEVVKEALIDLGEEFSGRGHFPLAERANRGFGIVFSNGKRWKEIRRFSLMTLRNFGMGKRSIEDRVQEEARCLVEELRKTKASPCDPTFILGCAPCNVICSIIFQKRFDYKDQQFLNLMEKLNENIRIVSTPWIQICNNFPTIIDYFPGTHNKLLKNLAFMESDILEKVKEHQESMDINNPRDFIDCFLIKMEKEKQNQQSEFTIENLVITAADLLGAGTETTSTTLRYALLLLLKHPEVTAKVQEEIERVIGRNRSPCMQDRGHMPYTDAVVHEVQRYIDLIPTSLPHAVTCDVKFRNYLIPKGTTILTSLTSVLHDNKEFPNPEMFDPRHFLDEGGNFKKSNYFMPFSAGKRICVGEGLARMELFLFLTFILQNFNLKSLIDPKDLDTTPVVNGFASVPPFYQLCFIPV

As to `OCCCBr`, the outcome (with BCL2L11 (gene 10018); in test [1]; in [2]; in test [3]; with Caspase-3 (Homo sapiens); in [4]) was inactive. For the same compound, the call (in test [5]; in [6]; in test [8]; with CYP2C8 (gene 1558); in the test with CYP2C9 (gene 1559); with CYP2E1 (gene 1571)) was inactive. Also, the result (with CYP4A11 (gene 1579); in [9]; in [10]; in test [11]; in test [12]; in [13]) was inactive. Besides, the call in test [14] was inactive. Besides, the AC50 in test [7] was 40.8 µM (active).

In the case of `O=P(OCCCl)(OCCCl)OCCCl`, the compound was called inactive (with BCL2L11 (gene 10018); in test [1]; in test [2]; in test [3]; with Caspase-3 (Homo sapiens); in test [4]). Moreover, the outcome (in test [5]; in test [6]; in test [8]; with CYP2C8 (gene 1558); in the test with CYP2C9 (gene 1559); in the test with CYP4A11 (gene 1579)) was inactive. Moreover, the result in [9], in test [10], in test [11], in test [12], in [13] and in test [14] was inactive. Also, the AC50 in test [7] is 10.2 µM (active); with CYP2E1 (gene 1571), 25.7 µM (active).

On to `CC(C)(OOC(C)(C)c1ccccc1)c1ccccc1`, for which the result (with BCL2L11 (gene 10018); in test [1]; in test [2]; in [3]; in the test with Caspase-3 (Homo sapiens); in [4]) was inactive. In addition, the outcome (in [5]; in test [6]; with CYP2C9 (gene 1559); with CYP4A11 (gene 1579); in [10]; in test [11]) was inactive. The compound was classed as inactive in [12] and in test [13]. For the same compound, the AC50 was 7.24 µM (active) in [7]; 30 µM (active) in test [8]; 25.4 µM (active) in the test with CYP2C8 (gene 1558); 35.1 µM (active) with CYP2E1 (gene 1571); 23.9 µM (active) in test [9]; 40.4 µM (active) in test [14].

As a reminder, the AC50 is the concentration giving half of the maximal activity seen.
